How the values were obtained:
Experiment in all cases: PBM binding z-score (relative to random genomic background probes); higher = stronger binding; sequences stand for … in GC…GCGATTGACAGCGTAGAATGAAGG
[1] = tested on: PPARg:RXRa DBDmut IVT, anti-RXR (DBD mutation: RXRa K156A/R161A, NR concentration 270 nM, RXRa partner concentration 90 nM)
Method in brief: (§1)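 Custom Agilent 4×180K protein-binding microarrays carried double-stranded probes. Their 34-nt variable regions held direct-repeat seeds, single-nucleotide variants, half-site ablations and random human genomic background sequences. Arrays were incubated 1 h with ligand-free nuclear receptor dimers in PBS pH 7.4, 2% milk, 0.02% Triton X-100, 1 mM DTT, 0.2 mg/mL BSA and 0.4 mg/ml salmon testes DNA. Antibodies against each partner (one per run) detected binding, and scanned fluorescence was regression-normalized. Binding z-scores use random background probes as reference.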

[2] = tested on: PPARg:RXRa IVT, anti-PPARg (NR concentration 270 nM, RXRa partner concentration 90 nM)
Method in brief: as §1

[3] = tested on: PPARg DBDmut:RXRa IVT, anti-PPARg (DBD mutation: PPARg1 K132A/R137A, NR concentration 270 nM, RXRa partner concentration 90 nM)
Method in brief: as §1

[4] = tested on: PPARg DBDmut IVT, anti-PPARg (DBD mutation: PPARg1 K132A/R137A, NR concentration 270 nM)
Method in brief: as §1

[5] = tested on: PPARg homodimer (NR concentration 180 nM)
Method in brief: as §1

[6] = tested on: PXR:RXRa (NR concentration 270 nM, RXRa partner concentration 90 nM)
Method in brief: as §1

[7] = tested on: PXR homodimer (NR concentration 270 nM)
Method in brief: as §1

[8] = tested on: RARa:RXR (NR concentration 270 nM, RXRa partner concentration 90 nM)
Method in brief: as §1

[9] = tested on: RARa homodimer (NR concentration 270 nM)
Method in brief: as §1

[10] = tested on: RARb:RXRa (NR concentration 270 nM, RXRa partner concentration 90 nM)
Method in brief: as §1

[11] = tested on: RARb homodimer (NR concentration 270 nM)
Method in brief: as §1

[12] = tested on: RARg:RXRa (NR concentration 270 nM, RXRa partner concentration 90 nM)
Method in brief: as §1

[13] = tested on: RARg homodimer (NR concentration 270 nM)
Method in brief: as §1

[14] = tested on: RXRa DBDmut IVT, anti-RXR (DBD mutation: RXRa K156A/R161A, NR concentration 90 nM)
Method in brief: as §1

[15] = tested on: RXRa homodimer (NR concentration 180 nM)
Method in brief: as §1

[16] = tested on: THRa:RXRa (NR concentration 90 nM, RXRa partner concentration 90 nM)
Method in brief: as §1

[17] = tested on: THRa homodimer (NR concentration 90 nM)
Method in brief: as §1

[18] = tested on: VDR homodimer (NR concentration 270 nM)
Method in brief: as §1

Sequence	PBM binding z-score [1]	PBM binding z-score [2]	PBM binding z-score [3]	PBM binding z-score [4]	PBM binding z-score [5]	PBM binding z-score [6]	PBM binding z-score [7]	PBM binding z-score [8]	PBM binding z-score [9]	PBM binding z-score [10]	PBM binding z-score [11]	PBM binding z-score [12]	PBM binding z-score [13]	PBM binding z-score [14]	PBM binding z-score [15]	PBM binding z-score [16]	PBM binding z-score [17]	PBM binding z-score [18]
TAGCCTAGGTCGTGGGCCAGTATACCACGCGAAC	-0.693	0.595	-0.359	-1.24	-0.437	-0.344	-0.949	0.14	-0.754	1.19	0.693	0.842	0.996	-0.872	0.851	0.795	-0.254	-0.53
CAAACTAGGTCACCGGAAGCTCAAAGTCCGCATG	8.73	9.13	6.78	2.89	2.58	1.9	0.365	3.19	1.19	4.38	3.48	4.84	5.66	1.98	3.81	3.38	1.92	0.814
CCGACTGGGGAATAAGGTTACCATAAGCCAGCCC	1.7	1.42	-0.845	-0.915	0.47	0.362	0.0229	1.11	-0.12	0.793	1.02	0.435	0.223	-0.297	0.812	2.03	1.18	-0.0686
ATCTCTAGGTAACCAGTTCAGTGAAAGAGAGGAC	3.36	3.09	0.836	0.902	1.06	1.19	1.26	1.04	1.15	0.835	1.05	0.822	0.768	0.358	0.791	1.35	1.18	1.35
TCGAGTAGGTTAGTCAGGGCATTCAGCCAACATA	1.73	1.72	0.0156	-0.832	0.613	0.173	0.204	0.135	0.35	0.484	0.896	-0.14	0.189	0.358	-0.156	1.1	0.314	0.685
CGAACTAGGTCATCCGGGACAGTGAATACATTGA	8.35	8.45	3.68	1.68	1.84	1.8	0.618	2.4	0.0887	4.09	2.87	3.87	4.59	2.41	2.75	3.58	1.84	1.96
TCTCGGAGAACACGAAAGGTCAGAGCTCGACATC	1.25	1.13	-0.0833	-0.197	1.7	3.39	0.0795	3.89	0.536	3.55	4.31	3.67	3.24	0.702	3.72	2.63	0.193	0.319

From the supplement of paper PMC6555819
